Data from PubChem BioAssay AID1461 (National Center for Advancing Translational Sciences (NCATS), 2008).
Out of some 220,000 compounds screened, about 2,300 (1%) were called active. Roughly 6% stayed inconclusive and do not appear here. The call rests on the fitted dose curve; in most records, active means well fitted inhibition curve with a large enough effect; inconclusive means small, poorly fitted or top-dose-only effect, or effect the other way; inactive means no such curve, though single readings can be large or run the other way. Many of the other results were omitted from the sample, so actives are more common in it than they were.

target: Neuropeptide S receptor (Homo sapiens) (UniProt Q6W5P4); experiment: qHTS Assay for Antagonists of the Neuropeptide S Receptor: cAMP Signal Transduction; settings: CHO-NPSR cells, cAMP TR-FRET, antagonist mode; series mostly up to 38.3 µM; activity change, negative = inhibition: at the top concentration; further: nearly all actives have a fitted effect of over 50% in size
Excerpt: NIH Chemical Genomics Center [NCGC] NIH Molecular Libraries Probe Production centers Network [MLPCN] MLPCN Grant: X01-DA026210-01 Assay Submitter (PI): Heilig, Markus Alexander NCGC Assay Overview: Neuropeptide S receptor (NPSR), previously known as GPR154, is a recently de-orphanized G protein coupled receptor. Its endogenous ligand is the 20 amino acids peptide Neuropeptide S (NPS). […] NPS and its receptor are found in various tissues. Specifically they are highly expressed in brain areas that have been implicated in modulation of arousal, stress and anxiety. Central administration of NPS in mice produces an unusual profile of activity by inducing wakefulness and arousal, while at the same time suppressing anxiety. Therefore, NPSR may represent a novel drug target for the treatment of sleep and anxiety disorders. To identify NPSR antagonists, we developed a cell-based cAMP assay. NPS can stimulate the production of cAMP in Chinese hamster ovary cells stably expressing NPS receptor. This change in intracellular cAMP level can be detected by a homogeneous LANCE cAMP assay based on the TR-FRET (time resolved fluorescence resonance energy transfer) between a europium-labeled cAMP tracer complex and a cAMP-specific antibody labeled with Alexa Fluor 647. The europium-labeled cAMP tracer complex is formed by the tight interaction between Biotin-cAMP (b-cAMP) and streptavidin labeled with Europium-W8044 chelate (Eu-SA). Light pulse at 320 nm excites the europium of the cAMP tracer and the energy emitted is transferred to the Alexa molecule bound to the cAMP antibody, generating a TR-FRET signal at 665 nm. Residual energy from the europium will produce a light at 620 nm. The native unlabeled cAMP from cell lysates competes with the europium-cAMP tracer for antibody binding and reversely reduces the emission signal of Alexa by interrupting FRET between the two labeled molecules. Both emission signals from the FRET donor (620 nm) and the acceptor (665 nm) can be detected by a plate reader in the TRF mode. Expression of result in fluorescence ratio (665 nm/620 nm) helps to normalize differences due to cell density and reagent dispensing. This assay was successfully optimized to a 1536-well plate format.
NCGC Assay Protocol Summary: A Chinese hamster ovary (CHO) cell line stably expressing the NPS receptor (CHO-NPSR) was obtained from Dr. Heilig lab at NIAAA and maintained in F-12 Kaighn's media (Invitrogen, Carlsbad, CA, 21127) supplemented with 10 % FBS, 100 units/ml penicillin, 100 ug/ml streptomycin and 250 ug/ml geneticin at 37C, 5% CO2 in a humidified atmosphere. Before the assay, aliquots of cells were frozen and stored at -135C. The assay was performed in 1536-well format. Data are reported for both the ratio of the two emission wavelengths, and also for the component 'donor' channel, Em2=620. Data were normalized to the controls for basal activity (DMSO only) and 100% inhibition (No NPS control). IC50 values were determined from concentration-response data modeled with the standard Hill equation. NPS 1536-well assay protocol: (1) Fresh or frozen CHO-NPSR cells were suspended in F-12 Kaighn's media supplemented with 10 % FBS, 100 units/ml penicillin and 100 ug/ml streptomycin. Cells were plated at 4 ul/well (1200 cells) to white, tissue culture treated 1536-well plates, and then cultured at 37C, 5 % CO2 for 16 to 30 hours. (2) Add 23 nl/well of compound in DMSO solution. The final titration for each compound was between 0.6 nM and 46 uM. (3) Add 1 ul of stimulation reagent (1X HBSS buffer, 5 mM HEPES, 0.1% BSA, 500 uM RO-201724 (Sigma-Aldrich, B8279), 1.5% Alexa 647-labeled anti-cAMP antibody (from Perkin Elmer), 100 nM NPS) (4) Incubation at 37C, 5 % CO2 for 60 min. (5) Add 1 ul/well detection reagent. Detection reagent was prepared by adding biotin labeled cAMP (4%), streptavidin labeled with Europium-W8044 chelate (1.33%) and TritonX-100 (1%) to detection buffer. […]
On the % scale 0 is the no-effect control and ±100 the full control effect; potency means the concentration at half of the fitted maximal effect.

Sequence of Neuropeptide S receptor (Homo sapiens) (Q6W5P4 whole entry, looked up): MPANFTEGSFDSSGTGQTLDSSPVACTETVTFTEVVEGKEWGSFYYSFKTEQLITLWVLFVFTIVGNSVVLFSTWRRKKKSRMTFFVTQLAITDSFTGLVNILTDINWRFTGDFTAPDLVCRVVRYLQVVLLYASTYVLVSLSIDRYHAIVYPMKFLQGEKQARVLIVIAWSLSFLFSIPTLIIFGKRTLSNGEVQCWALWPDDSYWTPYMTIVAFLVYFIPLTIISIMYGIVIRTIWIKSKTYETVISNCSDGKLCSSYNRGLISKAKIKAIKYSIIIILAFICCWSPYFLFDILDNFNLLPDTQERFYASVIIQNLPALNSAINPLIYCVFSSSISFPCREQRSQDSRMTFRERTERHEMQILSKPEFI

Activity change, negative = inhibition, inactive:
CC(=O)Nc1ccc(CC#N)cc1 -15.3%
Cc1cc(C)c(C#N)c(SCc2[nH]nc3c2C(c2ccccc2)C(C#N)=C(N)O3)n1 (configuration not stated) -18.8% [at 46.1 µM]
COc1cc2c(cc1OC)C(/C=C/c1ccco1)=NCC2 -41.7%
Cc1ccc(C)c2[nH]c(=O)c(CN(Cc3cccnc3)C(=S)NCc3ccco3)cc12 -30.5%
COc1ccc(Nc2cc(Cl)ccc2C(=O)O)cn1 -22.8%
CC1(C)CCCC2=C1CC1C(=O)N(c3ccccc3)C(=O)C1C2 (configuration not stated) -11.9% [at 46.1 µM]
Cc1cccc(NC(=O)c2cc([N+](=O)[O-])ccc2N2CCN(C)CC2)c1 -44.1%
Nc1ccccc1Sc1cc(Cl)nnc1Cl -25.8%
C#CCO[C@@H]1C[C@H](n2cnc3c(=O)[nH]c(NC(=O)C(C)C)nc32)O[C@@H]1CO 10.8%
CCOc1ccc(-c2n[nH]c(C)c2-c2ccccn2)c(O)c1 -0.578%
C=CCn1c(=S)[nH]c2nc3c(cc2c1=O)COC(C)(C)C3 1.99% [at 46.1 µM]
O=C(O)CCC(=O)Nc1nc2ccc([N+](=O)[O-])cc2s1 36.1%
COc1cc(/C=C2/C(=O)NN(c3ccc(F)cc3)C2=O)cc([N+](=O)[O-])c1O -10.9%
Cc1cc(C)c2[nH]c(=O)c(C(c3nnnn3Cc3ccc4c(c3)OCO4)N3CCCC3)cc2c1 (configuration not stated) -22.9% [at 46.1 µM]
Cn1c(CO)cnc1SCc1ccccc1 -2.33% [at 46.1 µM]
O=C(CC(=O)Nc1ccc(Cl)c(Cl)c1)N/N=C/c1ccc(O)cc1 17.9%
Cc1nn(-c2ccccn2)c2c1C(c1ccncc1)C1=C(CC(C)(C)CC1=O)N2 (configuration not stated) -14.2% [at 46.1 µM]
O=C(/C=C/c1ccccc1[N+](=O)[O-])NCC1CCCO1 (configuration not stated) 12.9%
N#Cc1c(NCCO)ccc([N+](=O)[O-])c1NCCO 8.09%
C/C(Cc1ccccc1)=N\NC(=O)CNC(=O)c1ccc2c(c1)OCCO2 4.68%
COc1ccccc1P(=O)(c1ccccc1)c1ccccc1NC(C)=O (configuration not stated) 17.4%
Cc1ccc2nc(-c3cccc(Br)c3)cc(C(=O)Nn3cnnc3)c2c1 -9.85%
C/C(CC(=O)NC(C)c1ccccc1)=N\NC(N)=S (configuration not stated) 21.5%
S=c1[nH]nc(-c2cccnc2)n1/N=C/C(Cl)=C\c1ccccc1 -30.4%
O=c1c2ccccc2c(-c2ccccc2)nn1Cc1ccccc1 -19.8%
COCc1cc(=O)[nH]c(-c2ccc(C(F)(F)F)cc2)n1 -8.06%
COc1ccc(C2/C(=C(/O)c3ccccc3)C(=O)C(=O)N2c2ncccn2)cc1OC (configuration not stated) 1.24%
CS(=O)(=O)c1sc(C(=O)NC(=S)Nc2ccc(OC(F)(F)F)cc2)c2c1C=CCC2 0.129%
COc1ccc(/C=C/c2nnc(NC(=O)C(C)C)s2)cc1 1.52%
N#CC1=C(SCc2ccccc2)NC(=O)C(C#N)C12CCCC2 (configuration not stated) 3.01% [at 46.1 µM]
N#C/C(=C\N1CCOCC1)S(=O)(=O)c1ccc(Cl)cc1 14.9%
O=C(Cn1nnc(N2CCCCC2)n1)c1ccc(Cl)c(Cl)c1 3.87%
Cc1ccc(/C=N/NC(=O)CSc2ccccn2)o1 -14.8%
O=C(C[n+]1ccc2c(c1)nnn2-c1ccccc1)c1ccc(Cl)cc1 -24.3%
CSCC[C@H](NC(=O)CCCn1nnc2ccccc2c1=O)C(=O)O -7.89%
CCCN(CCC)S(=O)(=O)c1ccc(C(=O)N2CC3CCC(CC3)C2)cc1 59.1%
Cc1ccccc1CSc1nnc(CCCCCNC(=O)OC(C)(C)C)o1 -26%
S=C(NCCc1ccccc1)Nc1ccccc1 -3.61%
CN1CCN(c2ccc(NC(=O)COc3ccc(Cl)cc3Cl)cc2)CC1 3.6% [at 7.67 µM]
Cc1nc2nc(SCC(=O)c3ccccc3)[nH]c2cc1Br -26.3%
CC(C)CCn1c(CN(C)Cc2ccccc2)nc2c1c(=O)n(C)c(=O)n2C -20.1% [at 46.1 µM]
COc1ccc(NC(=O)CCN2C(=O)/C(=C/c3ccc4c(c3)OCO4)SC2=S)cc1 3.47%
Cc1nc(CNS(=O)(=O)c2cc([N+](=O)[O-])ccc2C)cs1 19.2%
Cc1nc(=O)c(-c2ccccc2)c(C)n1-c1ccc(Br)cc1 1.88%
CC(NCc1ccccc1OC1CCCC1)c1ccccc1 (configuration not stated) -11.4%
COc1ccc(C(=O)Cc2cnn(-c3ccccc3)c2)c(O)c1 -8.11% [at 46.1 µM]
CN(c1ccccn1)c1ncnc2[nH]ncc12 -6.2%
Cc1ccccc1NC(=O)c1ccccc1 -0.671% [at 46.1 µM]
CCOC(=O)c1cc(NC(=O)c2ccc(Cl)cc2)c(=O)oc1-c1ccccc1 -9.77% [at 46.1 µM]
COc1ccc(C2/C=C\CN(S(=O)(=O)c3cccs3)CC(=O)N2Cc2ccc(F)cc2)cc1 (configuration not stated) -36.6%
COc1ccc(CN2C(=O)C(C)S/C2=N/N=C/c2ccco2)cc1 (configuration not stated) -9.94%
CCOC(=O)c1ccc(NC(=O)c2nc[nH]c2C(=O)N[C@@H](CCCCNC(=O)OC(C)(C)C)C(=O)OC(C)(C)C)cc1 -52.7%
CCC(=O)/C(=C(/O)c1ccccc1)c1nc2ccccc2[nH]1 10%
O=C(Cc1nc2ccccc2[nH]c1=O)c1ccc(Cl)cc1 14.9%
CC1=CC2=NC(=O)/C(=C/c3coc4ccccc4c3=O)C(=N)N2O1 43.2%
Cc1cccn2c(CNCC(C)Oc3cccnc3)c(C(=O)N3CCOCC3)nc12 (configuration not stated) 15.1%
COCCN(CCOC)C(=S)Nc1ccccc1Cl 8.02%
Cc1ccc(CSc2nnc(-c3cnccn3)n2C)cc1 25.9%
CCC(=O)NC(=S)Nc1ccc(NC(=O)c2ccco2)c(Cl)c1 -27.6%
COc1ccc(NC(=O)C2=NNC(=O)CC2)cc1S(=O)(=O)N1CCCCC1 0.183%
Cc1cc(-c2nc(C)c(-c3nnc(SCC(=O)Nc4ccccc4)n3C)s2)no1 5.55%
C=CCn1c(N)c(C(=O)OCC(C)C)c2nc3ccccc3nc21 -1.13% [at 46.1 µM]
CCCn1c(=NC(C)=O)c(C(=O)OCC)cc2c(=O)n3ccccc3nc21 -12.6% [at 46.1 µM]
O=C(Nc1ccccc1)O/N=C1/CCCc2occc21 2.04%
Cc1ccc(-c2c[n+](CC(=O)Nc3ccccc3)c3n2CCC3)cc1 -1.52%
Cc1ccc(NNC(=O)c2cccs2)cc1Cl 24%
O=C(Nc1cccnc1Oc1ncnc2cc(Cl)ccc12)c1ccc(F)cc1 4.01%
COc1ccccc1C1/C(=C(/O)c2ccc(OC(C)C)cc2)C(=O)C(=O)N1c1cc(C)on1 (configuration not stated) -10.3% [at 46.1 µM]
CCN(CC)CCC(c1cc(OC)c(OC)c(OC)c1)c1c(OC)cc(OC)c2c(-c3ccccc3)cc(=O)oc12 (configuration not stated) -24.9%
Cc1cccc2c1-c1sc(C(=O)NCCCN3CCc4ccccc4C3)cc1CO2 -16.1%
O=C(/C=C/c1ccccc1[N+](=O)[O-])OC1CCCCC1=O (configuration not stated) 1.58%
CCC(=O)NCCc1nc2ccccc2n1CC -9.81% [at 46.1 µM]
Cc1ccc(C)c(S(=O)(=O)N2CC(=O)Nc3ccccc32)c1 -7.92% [at 46.1 µM]
CCCCCCCCCCCCC(NC(C)=O)(C(=O)OCC)C(=O)OCC 40.3%
COc1cccc(OC)c1CN(C)C(=O)c1cnccc1C(F)(F)F -16.3%
COCCn1c(CN(Cc2ccccc2)Cc2ccccc2)nc2c1c(=O)n(C)c(=O)n2C -20.7% [at 46.1 µM]
CC[C@@H](C)[C@@H](C(=O)N1CCN(C(=O)OC(C)(C)C)CC1)n1cc(CCC(=O)O)nn1 25.2%
Cc1oc(C(N)=O)cc1COc1ccc(C(N)=O)cc1 11.4%
COc1cc(NC(=O)COc2ccccc2Cl)ccc1NC(=O)C(C)C 2.21%
Cc1ccc(NC(=O)/C(=C/c2ccc([N+](=O)[O-])cc2)NC(=O)c2ccccc2)cc1 7.14%
COc1ccc(CCNC(=O)C(Sc2ccccn2)c2ccccc2)cc1OC (configuration not stated) -4.36%
NC(=O)NC(=O)CSc1nc2cc([N+](=O)[O-])ccc2n1-c1cccc(C(F)(F)F)c1 -43.8%
CCOC(=O)NNc1cc(C(F)(F)F)ccn1 -10.8%
CCc1nnc(NS(=O)(=O)c2ccc(NC(=S)NC(=O)c3cccs3)cc2)s1 27.6%
O=C(Nc1ccccc1)/C(=C/c1ccc([N+](=O)[O-])cc1)NC(=O)c1ccccc1 4.16%

Potency, active:
Cc1cc(-c2n[nH]c(=S)n2/N=C/C(Br)=C/c2ccccc2)n[nH]1 3.98 µM
N#CC1=C(SCc2ccc(C#N)cc2)N=C(N)C(c2nc(-c3ccccc3)cs2)C12CCCCC2 (configuration not stated) 3.98 µM
Cc1ccccc1OCC(=O)Nc1ccc(N2CCN(C(=O)C(C)C)CC2)c(Cl)c1 12.6 µM
O=[N+]([O-])c1c(NCCO)cc(Sc2nc3ccccc3s2)c2nonc12 10 µM
CCOC(=O)/C(=C\c1ccc([N+](=O)[O-])cc1)C(=O)c1cc(C(C)=O)c(Nc2ccccc2)s1 7.94 µM
CCN(CC)P(=O)(Nc1ccc(SC(F)F)cc1)c1ccc(N(C)C)cc1NC(=O)c1ccco1 (configuration not stated) 5.01 µM
CCOC(=O)c1c(C)[nH]c(=S)c(C#N)c1-c1ccccc1 7.94 µM
CC1CCCCC1NC(=O)/C(C#N)=C/C=C/c1ccccc1[N+](=O)[O-] (configuration not stated) 10 µM
CC(C)Cn1c(N)c(C(=O)NCc2cccs2)c2nc3ccccc3nc21 12.6 µM
Cc1cc(N2C(=O)C(=O)/C(=C(/O)c3ccc(Cl)cc3)C2c2cccc(Br)c2)no1 (configuration not stated) 12.6 µM
Cc1cc(C)c(C2C3=C(Nc4c2c(C)nn4-c2ccccn2)c2ccccc2C3=O)c(C)c1 (configuration not stated) 10 µM
CC(=O)O[C@]1(C(C)=O)CC[C@H]2[C@@H]3C=C(C)C4=CC(=O)CC[C@]4(C)[C@H]3CC[C@@]21C 3.98 µM
Cc1[nH]nc(-c2ccc(OCc3cnn(-c4ccccc4)c3)cc2O)c1Oc1ccc(Cl)cc1 10 µM
CCCc1ccc(OCc2ccc(C(=O)N/N=C/c3cccc([N+](=O)[O-])c3)o2)c(OC)c1 10 µM
O=C1CN(c2nc(-c3ccccc3)c3cc(Br)ccc3n2)c2ccccc2N1 6.31 µM
CCCc1nc2c(C)cc(-c3nc4ccccc4n3C)cc2n1Cc1ccc(-c2ccccc2C(=O)O)cc1 1.26 µM
Cc1cccc(-[n+]2c(-c3cccc(Br)c3)[nH]c3nc4ccccc4nc32)c1 10 µM
